Results from PubChem BioAssay (EPA / NIEHS).
Activity calls are given as the source filed them. The calls were made as follows: active = hit-call score of the fitted dose curve at least 0.9, where 1 is the maximum; inactive = score below 0.9.

Experiments:
[1] = APR_HepG2_P-H2AX_72hr: Apredica 72-hour HepG2 Assay for H2AX Phosphorylation (AID 2282916); conditions: imaging, actives raise or lower the signal;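 also: phospho-histone H2A.x immunostain intensity per cell marking DNA damage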
Summary of the method: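 HepG2; cpd 0.39–200 uM ×10 conc, duplicates; 0.5% DMSO; 72 hr. Fix 3.7% formaldehyde 30 min RT, 0.5% Triton X-100 10 min. Anti-phospho-H2A.x 1:200 + Hoechst 2 ug/mL, 60 min RT; ArrayScan imaging.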

[2] = APR_HepG2_MitoMembPot_72hr: Apredica 72-hour HepG2 Assay for Mitochondrial Membrane Potential (AID 2282917); conditions: imaging, actives raise or lower the signal
Summary of the method: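 Membrane potential read by MitoTracker Red CMXRos (250 nM, 30 min, pre-fixation) fluorescence imaging of HepG2 after 72 hr exposure. Ten concentrations, 0.39–200 uM, duplicate wells, 0.5% DMSO; fitted in both directions against DMSO baseline.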

[3] = APR_HepG2_MitoticArrest_72hr: Apredica 72-hour HepG2 Assay for Mitotic Arrest (AID 2282918); conditions: high-content imaging, actives raise or lower the signal
Summary of the method: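 Read-out is phospho-histone H3 immunofluorescence with Hoechst nuclear segmentation, imaged at 20x. Human HepG2 liver cells received ten concentrations (0.39–200 uM, final DMSO 0.5% v/v) for 72 hr before fixation. Gain or loss of signal was fitted relative to DMSO.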

[4] = APR_HepG2_StressKinase_72hr: Apredica 72-hour HepG2 Assay for Stress Kinase (AID 2282921); conditions: HepG2 stress kinase (phospho-c-Jun) imaging, actives raise or lower the signal
Summary of the method: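 Dose 0.39–200 uM (10 pts, duplicate), 0.5% DMSO; 72 h; fix 3.7% formaldehyde 30 min RT; Triton permeabilize; anti-phospho-c-Jun/Cy3 + Hoechst 60 min RT; image 20x; fit gain/loss vs DMSO.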

[5] = APR_HepG2_StressKinase_24hr: Apredica 24-hour HepG2 Assay for Stress Kinase (AID 2282922); conditions: HepG2 stress kinase (phospho-c-Jun) imaging, actives raise or lower the signal
Summary of the method: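 HepG2, 24 hr dosing, 0.39–200 uM in duplicate, 0.5% DMSO; formaldehyde fix (3.7%), 0.5% Triton X-100; anti-phospho-c-Jun + Cy3 secondary, Hoechst counterstain; ArrayScan imaging; bidirectional curve fit vs DMSO baseline.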

[6] = APR_HepG2_p53Act_72hr: Apredica 72-hour HepG2 Assay for p53 Activation (AID 2282923); conditions: high-content imaging, actives raise or lower the signal;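 also: average cellular p53 protein immunofluorescence intensity in HepG2 cells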
Summary of the method: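 10-pt conc. 0.39–200 uM, duplicate, 0.5% DMSO; 72 hr exposure; 3.7% formaldehyde fix, 0.5% Triton perm; sheep anti-p53/Cy5 + Hoechst; ArrayScan 20x, 6 images/well; gain/loss fit vs DMSO.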

[7] = APR_HepG2_MitoMass_72hr: Apredica 72-hour HepG2 Assay for Mitochondrial Mass (AID 2282924); conditions: high-content imaging, actives raise or lower the signal;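 also: MitoTracker Red CMXRos stain intensity per cell imaged as mitochondrial mass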
Summary of the method: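 HepG2, 72 hr cmpd, 10 conc 0.39–200 uM in dup, DMSO 0.5% v/v. MitoTracker Red CMXRos 250 nM 30 min pre-fix; formaldehyde 3.7% fix 30 min RT. HCS imaging, gain/loss fit vs DMSO.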

[8] = APR_HepG2_NuclearSize_72hr: Apredica 72-hour HepG2 Assay for Nuclear Size (AID 2282925); conditions: high-content imaging, actives raise or lower the signal
Summary of the method: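 HepG2; cpd 0.39–200 uM, 10 conc, duplicate; 72 h; DMSO 0.5% v/v; fix 3.7% formaldehyde 30 min RT; Triton permeabilization; Hoechst 2 ug/mL; HCS imaging 20x; nuclear diameter; gain/loss fit vs DMSO.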

[9] = APR_HepG2_P-H2AX_24hr: Apredica 24-hour HepG2 Assay for H2AX Phosphorylation (AID 2282920); conditions: high-content imaging, actives raise or lower the signal
Summary of the method: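 HepG2, 24 hr, cpd 0.39–200 uM (10 conc, duplicate), DMSO 0.5% v/v final. Fix 3.7% formaldehyde, Triton X-100 permeabilize, anti-phospho-H2A.x 1:200 + Hoechst 2 ug/mL. Imaged, bidirectional fit vs DMSO.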

[10] = APR_HepG2_MicrotubuleCSK_72hr: Apredica 72-hour HepG2 Assay for Microtubule CSK Stabilty (AID 2282919); conditions: HepG2 microtubule cytoskeleton, high-content imaging, actives raise or lower the signal
Summary of the method: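 Read-out is tubulin fluorescence intensity from high-content imaging of HepG2 cells, with nuclei identified by Hoechst 33342. Treatment lasts 72 h at 0.39–200 uM, and curves are fitted bidirectionally against the DMSO negative control.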

Measured: AC50

C=CC(=O)NCNC(=O)C=C
inactive: [1] | [2] | [3] | [4] | [5] | [6] | [7] | [8]

Cc1cc2c3c(c1)C(c1ccccc1)=N[C@@H](NC(=O)c1ccncc1)C(=O)N3CC2
inactive: [1] | [2] | [3] | [9] | [4] | [5] | [6] | [7] | [8]

Cc1cccc([N+](=O)[O-])c1
inactive: [1] | [3] | [10] | [4] | [5] | [6] | [7] | [8]

O=C(O)C(F)(F)C(F)(F)C(F)(F)C(F)(F)C(F)(F)C(F)(F)C(F)(F)C(F)(F)C(F)(F)F
inactive: [2] | [10]
active: [1] 108 µM | [3] 98.1 µM | [4] 113 µM | [6] 113 µM | [7] 111 µM | [8] 122 µM

Cc1ccccc1O
inactive: [1] | [3] | [10] | [9] | [4] | [6] | [7] | [8]

Nn1cnnc1
inactive: [1] | [2] | [3] | [10] | [9] | [4] | [6] | [7] | [8]

CCCN(CCC)N=O
inactive: [1] | [2] | [3] | [4] | [5] | [6] | [7] | [8]

ClC1=C(Cl)[C@]2(Cl)[C@@H]3[C@H]4C[C@H]([C@@H]5O[C@H]45)[C@@H]3[C@@]1(Cl)C2(Cl)Cl
inactive: [1] | [2] | [3] | [9] | [4] | [6] | [7] | [8]

Nc1ccc(-c2ccc(N)cc2)cc1
active: [1] 104 µM | [6] 106 µM
inactive: [2] | [3] | [4] | [7] | [8]

CC(C)(c1ccccc1)c1ccc(O)cc1
inactive: [3] | [9] | [4] | [6] | [7] | [8]
active: [1] 97 µM

CCCCCCCCOC(=O)c1ccccc1C(=O)OCCCCCCCC
inactive: [1] | [3] | [10] | [4] | [6] | [7] | [8]

CC(C)(O)C(=O)Nc1ccc([N+](=O)[O-])c(C(F)(F)F)c1
inactive: [1] | [3] | [9] | [4] | [6]
active: [7] 0.652 µM | [8] 0.522 µM

N#Cc1ccc(N(CC(N)=O)CC(F)(F)F)cc1C(F)(F)F
inactive: [1] | [3] | [9] | [4] | [5] | [6] | [7] | [8]

CN(C)c1nc(=O)n(C2CCCCC2)c(=O)n1C
inactive: [1] | [3] | [10] | [4] | [7] | [8]

Cc1ccc(O)c(C)c1
inactive: [1] | [3] | [4] | [6] | [7] | [8]

CCC(C)(c1ccc(O)cc1)c1ccc(O)cc1
inactive: [1] | [5] | [6] | [8]
active: [4] 34.3 µM

CN(C)CCO
inactive: [1] | [3] | [9] | [4] | [6] | [7] | [8]

CCCCCCCCCc1ccc(O)cc1
inactive: [1] | [3] | [10] | [4] | [6] | [7] | [8]

Clc1ccc(Cl)cc1
inactive: [1] | [3] | [4] | [6] | [7] | [8]

ClC(Cl)=C(c1ccc(Cl)cc1)c1ccc(Cl)cc1
inactive: [1] | [10] | [4] | [6] | [8]
active: [3] 22.5 µM | [7] 60.2 µM

O=C(O)C(F)(F)C(F)(F)C(F)(F)C(F)(F)C(F)(F)F
inactive: [1] | [3] | [10] | [4] | [6] | [7] | [8]

Clc1ccc(C(Cl)(Cl)Cl)cc1
inactive: [1] | [3] | [9] | [4] | [6] | [7] | [8]

CC(C)C(=O)OCC(C)(C)C(OC(=O)C(C)C)C(C)C (centres undefined)
inactive: [1] | [3] | [9] | [4] | [5] | [6] | [7] | [8]

Oc1ccc(Cl)cc1Cl
inactive: [1] | [3] | [4] | [5] | [6] | [7] | [8]

c1ccc(-c2ccccc2)cc1
inactive: [1] | [3] | [4] | [5] | [6] | [7] | [8]

Oc1ccc(C(c2ccc(O)cc2)(C(F)(F)F)C(F)(F)F)cc1
inactive: [1] | [3] | [4] | [5] | [6] | [7] | [8]
